Results: PubChem BioAssay (Tox21)
Inconclusive results are not listed. Calls of active or inactive are those of the source. Unless noted, calls come from the whole dose curve.

Experiments:
[1] = Nuclear factor erythroid 2-related factor 2/antioxidant responsive element (Nrf2/ARE) small molecule agonists: qHTS cell viability counter screen in human keratinocytes (AID 1919968; active = well fitted curve in the direction sought with a large enough effect in the repeat runs; an effect the other way counts as inactive or inconclusive; note: nearly all actives have a fitted effect of over 55% in size)
Method in brief: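 After a 5 h attachment period, ARE-reporter keratinocytes were dosed with compounds in DMSO and then cultured 23 h at 37 C. Cell viability came from CellTiter-Fluor signal read after a further 1 h.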

[2] = Nuclear factor erythroid 2-related factor 2/antioxidant responsive element (Nrf2/ARE) small molecule agonists: luciferase reporter gene qHTS assay in human keratinocytes (AID 1919969); note: nearly all actives have a fitted effect of over 35% in size
[3] = biological target: Gonadotropin-releasing hormone receptor (Homo sapiens) (UniProt P30968); experiment: Human gonadotropin-releasing hormone receptor (GnRHR) small molecule agonists, calcium flux assay in GnRHR-HEK293 cells (AID 1920063); note: nearly all actives have a fitted effect of over 35% in size
Gonadotropin-releasing hormone receptor (Homo sapiens), sequence (P30968 whole entry, looked up): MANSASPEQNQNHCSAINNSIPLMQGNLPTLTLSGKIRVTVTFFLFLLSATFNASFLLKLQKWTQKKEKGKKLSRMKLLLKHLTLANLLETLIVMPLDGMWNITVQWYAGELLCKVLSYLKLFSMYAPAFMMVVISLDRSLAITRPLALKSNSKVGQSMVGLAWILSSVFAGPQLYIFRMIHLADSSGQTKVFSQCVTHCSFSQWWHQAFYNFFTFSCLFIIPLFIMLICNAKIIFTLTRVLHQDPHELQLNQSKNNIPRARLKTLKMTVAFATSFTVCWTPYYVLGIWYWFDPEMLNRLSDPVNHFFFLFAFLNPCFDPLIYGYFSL
Method in brief: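 We seeded human GnRHR-expressing HEK293 cells for 18 hours, loaded them with calcium dye for an hour at 37 C, added test compounds, and recorded fluorescence intensity kinetically for three minutes.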

[4] = biological target: KiSS-1 receptor (Homo sapiens) (UniProt Q969F8); experiment: Human kisspeptin (KISS1R) small molecule agonists, calcium flux assay in KISS1R-HEK293 cells (AID 1920064; active = well fitted curve in the direction sought with a large enough effect in the repeat runs; an effect the other way counts as inactive or inconclusive)
KiSS-1 receptor (Homo sapiens), sequence (Q969F8 whole entry, looked up): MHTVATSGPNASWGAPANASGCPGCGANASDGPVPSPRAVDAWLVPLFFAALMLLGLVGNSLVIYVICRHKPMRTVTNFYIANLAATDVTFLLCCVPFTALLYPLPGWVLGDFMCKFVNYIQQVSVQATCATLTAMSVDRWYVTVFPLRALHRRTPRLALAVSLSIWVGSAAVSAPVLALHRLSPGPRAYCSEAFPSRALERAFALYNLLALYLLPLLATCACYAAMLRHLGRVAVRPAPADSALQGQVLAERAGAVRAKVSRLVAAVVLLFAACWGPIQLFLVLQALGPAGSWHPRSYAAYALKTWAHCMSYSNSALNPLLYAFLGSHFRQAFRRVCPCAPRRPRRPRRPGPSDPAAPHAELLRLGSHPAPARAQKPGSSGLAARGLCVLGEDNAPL
Method in brief: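 Kinetic calcium assay, 1 s sampling over 3 min at Ex/Em 480/540, in HEK293 cells engineered with human KISS1R; compounds delivered in DMSO after 1 h dye loading.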

[5] = G protein-coupled receptor (GPCR) small molecule agonists, calcium flux assay: HEK293 wild type cell line counter screen (AID 1920065)
Method in brief: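 Calcium-sensitive dye, loaded 1 h at 37 C into cells cultured 18 h, reports compound-evoked calcium release as fluorescence (Ex/Em 480/540), measured over 3 min. Agonist mode; 15-point titrations, triplicate.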

[6] = p53 small molecule agonists, cell-based qHTS assay with human liver microsomes (AID 1963577);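 note: p53 response element beta-lactamase reporter cells with liver microsomes plus NADPH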
Method in brief: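 Compounds act here after metabolic activation: human liver microsomes and NADPH, both at 0.5 mg/mL final, were co-added to p53RE-bla cells. Incubation ran 16 h at 37 C, followed by LiveBLAzer detection.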

[7] = p53 small molecule agonists, cell-based qHTS assay with rat liver microsomes (AID 1963578)
Method in brief: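 Read-out is beta-lactamase reporter fluorescence (LiveBLAzer, 2 h, room temperature, dark) in p53RE-bla cells treated 16 h at 37 C with compound, rat liver microsomes and NADPH, both 0.5 mg/mL final.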

[8] = p53 small molecule agonists, cell-based qHTS assay: qHTS cell viability counter screen (AID 1963581); note: nearly all actives have a fitted effect of over 45% in size
Method in brief: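 Following 5 h attachment, HCT-116 p53RE-bla cells took up compound for 16 h at 37 C; the reporter was read with B/G FRET substrate (2 h RT), and viability then via CellTiter-Glo ATP luminescence.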

[9] = p53 small molecule agonists, cell-based qHTS assay (AID 1963582; active = well fitted activation curve with a large enough effect in the signal ratio in the repeat runs, not every such curve was filed as active; the % refers to the signal ratio)
Method in brief: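 In this cell-based concentration-response screen, a p53 response element drives beta-lactamase; cells received DMSO-borne compounds after 5 h culture and were incubated a further 16 h before FRET substrate development.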

[10] = biological target: 5-hydroxytryptamine receptor 2A (Homo sapiens) (UniProt P28223); experiment: 5-hydroxytryptamine receptor 2A (HTR2A) small molecule antagonists, cell-based qHTS assay (AID 1963586); note: nearly all actives have a fitted effect of over 45% in size
5-hydroxytryptamine receptor 2A (Homo sapiens), sequence (P28223 whole entry, looked up): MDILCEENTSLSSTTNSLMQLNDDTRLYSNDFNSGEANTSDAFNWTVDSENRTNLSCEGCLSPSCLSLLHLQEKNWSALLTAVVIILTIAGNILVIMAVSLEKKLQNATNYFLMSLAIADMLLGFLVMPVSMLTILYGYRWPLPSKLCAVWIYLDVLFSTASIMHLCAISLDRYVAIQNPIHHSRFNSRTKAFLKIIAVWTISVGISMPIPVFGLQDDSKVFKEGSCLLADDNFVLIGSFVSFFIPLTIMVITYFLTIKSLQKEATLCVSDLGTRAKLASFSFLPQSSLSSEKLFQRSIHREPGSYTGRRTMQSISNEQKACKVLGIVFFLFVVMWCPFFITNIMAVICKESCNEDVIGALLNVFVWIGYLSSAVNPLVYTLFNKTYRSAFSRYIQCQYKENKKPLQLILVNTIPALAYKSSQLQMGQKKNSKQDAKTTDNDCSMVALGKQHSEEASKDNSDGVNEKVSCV
Method in brief: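 Antagonist-mode intracellular calcium assay: DOI (4 nM) added after 5 min compound pre-incubation at room temperature to dye-loaded HTR2A-CHO cells. Fluorescence followed for 3 min, sampled every second.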

[11] = biological target: 5-hydroxytryptamine receptor 2A (Homo sapiens) (UniProt P28223); experiment: 5-hydroxytryptamine receptor 2A (HTR2A) small molecule agonists, cell-based qHTS assay (AID 1963587); note: nearly all actives have a fitted effect of over 30% in size
Method in brief: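 CHO cells stably expressing human HTR2A, plated 18 h, loaded with calcium dye 1 h at 37 C. Agonist mode: compounds added and intracellular calcium fluorescence recorded kinetically for 2 min at 1 sec intervals.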

[12] = biological target: Muscarinic acetylcholine receptor M1 (Homo sapiens) (UniProt P11229); experiment: Cholinergic receptor muscarinic 1 (CHRM1) small molecule agonists, cell-based qHTS assay (AID 1963589); note: nearly all actives have a fitted effect of over 35% in size
Muscarinic acetylcholine receptor M1 (Homo sapiens), sequence (P11229 whole entry, looked up): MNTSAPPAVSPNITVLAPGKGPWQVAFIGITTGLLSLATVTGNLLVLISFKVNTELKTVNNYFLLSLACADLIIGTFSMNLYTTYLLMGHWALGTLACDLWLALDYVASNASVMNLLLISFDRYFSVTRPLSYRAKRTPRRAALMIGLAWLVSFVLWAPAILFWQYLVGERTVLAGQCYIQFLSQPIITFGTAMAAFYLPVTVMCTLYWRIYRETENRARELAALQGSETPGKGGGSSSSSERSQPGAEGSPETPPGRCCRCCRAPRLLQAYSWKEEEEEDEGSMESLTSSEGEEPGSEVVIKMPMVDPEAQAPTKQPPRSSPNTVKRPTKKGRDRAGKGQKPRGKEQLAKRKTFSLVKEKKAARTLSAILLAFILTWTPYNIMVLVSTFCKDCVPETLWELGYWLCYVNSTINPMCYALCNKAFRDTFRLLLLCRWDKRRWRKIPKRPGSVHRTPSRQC
Method in brief: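 Measures agonist-induced intracellular calcium rise. Stable human CHRM1 CHO line, 1 h dye load at 37 C, compounds from DMSO, kinetic fluorescence read.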

[13] = cAMP Responsive Elements (CRE) small molecule agonists, cell-based qHTS assay (AID 1963590); note: potency is the fitted concentration of half-maximal effect
Method in brief: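 A CRE-responsive beta-lactamase reporter in HEK 293T cells was used. Treatment ran 3 h at 37 C; detection used LiveBLAzer B/G FRET substrate for 2 h at room temperature.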

[14] = cAMP Responsive Elements (CRE) small molecule antagonists, cell-based qHTS assay (AID 1963591; active = well fitted inhibition curve with a large enough effect in the signal ratio in the repeat runs, not every such curve was filed as active; the % refers to the signal ratio)
Method in brief: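 HEK293T cells carrying a CRE-driven beta-lactamase reporter receive compound and NKH477 (0.25 uM final) for 3 h. Fluorescence from LiveBLAzer B/G FRET substrate is read after 2 h at room temperature.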

[15] = biological target: Beta-2 adrenergic receptor (Homo sapiens) (UniProt P07550); experiment: Adrenergic beta2 receptor (ADRB2) small molecule antagonists, cell-based qHTS assay (AID 1963592); note: series mostly up to about 92 µM; nearly all actives have a fitted effect of over 50% in size
Beta-2 adrenergic receptor (Homo sapiens), sequence (P07550 whole entry, looked up): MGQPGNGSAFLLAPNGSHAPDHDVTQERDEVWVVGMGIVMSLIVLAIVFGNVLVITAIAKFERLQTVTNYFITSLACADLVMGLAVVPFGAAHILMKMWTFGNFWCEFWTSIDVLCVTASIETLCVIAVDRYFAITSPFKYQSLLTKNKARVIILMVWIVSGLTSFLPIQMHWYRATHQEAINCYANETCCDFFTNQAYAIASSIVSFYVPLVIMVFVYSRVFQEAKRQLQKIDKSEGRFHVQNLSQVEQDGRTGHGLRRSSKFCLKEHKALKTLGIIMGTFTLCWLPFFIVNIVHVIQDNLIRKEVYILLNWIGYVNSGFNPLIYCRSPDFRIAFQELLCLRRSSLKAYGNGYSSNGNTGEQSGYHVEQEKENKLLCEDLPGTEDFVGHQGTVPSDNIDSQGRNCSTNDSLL
Method in brief: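 Cells (CHO, stable ADRB2 overexpression) incubated 18-20hr at 37C; compounds added from DMSO; agonist mix (1nM isoproterenol, 100uM IBMX, 25uM Ro-20-1724) added; 0.5hr RT; d2-cAMP and anti-cAMP-cryptate added; 1hr RT; 665/615 nm read.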

[16] = biological target: Beta-2 adrenergic receptor (Homo sapiens) (UniProt P07550); experiment: Adrenergic beta2 receptor (ADRB2) small molecule agonists, cell-based qHTS assay (AID 1963593);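 note: CHO cells stably overexpressing human ADRB2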
Method in brief: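 CHO cells stably over-expressing ADRB2 were plated overnight at 37C, then dosed with compounds plus a stimulation mix containing 100uM IBMX and 25uM Ro-20-1724 for 0.5hr at room temperature. cAMP was measured by HTRF competition, 1hr.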

[17] = biological target: D(2) dopamine receptor (Homo sapiens) (UniProt P14416); experiment: Dopamine D2 receptor (DRD2) small molecule agonists, cell-based qHTS assay (AID 1963594); note: nearly all actives have a fitted effect of over 35% in size
D(2) dopamine receptor (Homo sapiens), sequence (P14416 whole entry, looked up): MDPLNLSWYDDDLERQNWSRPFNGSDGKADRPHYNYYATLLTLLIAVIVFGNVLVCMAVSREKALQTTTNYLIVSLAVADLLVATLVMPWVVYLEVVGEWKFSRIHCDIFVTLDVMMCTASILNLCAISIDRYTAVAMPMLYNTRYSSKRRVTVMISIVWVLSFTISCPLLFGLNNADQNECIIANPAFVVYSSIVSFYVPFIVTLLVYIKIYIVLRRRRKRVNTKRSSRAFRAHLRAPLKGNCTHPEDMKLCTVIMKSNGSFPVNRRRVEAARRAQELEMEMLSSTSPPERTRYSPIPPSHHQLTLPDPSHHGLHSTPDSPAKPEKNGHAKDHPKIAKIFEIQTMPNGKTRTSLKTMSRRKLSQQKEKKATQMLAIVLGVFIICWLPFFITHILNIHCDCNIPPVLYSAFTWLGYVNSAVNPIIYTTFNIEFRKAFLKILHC
Method in brief: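 HEK293 cells stably expressing human DRD2, pre-treated with PDE inhibitor Ro20-1724 (0.1 mM final) and compound 10 min at room temperature, then stimulated with NKH477 (200nM […]) for 30 min. cAMP read by HTRF (665/620 nm).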

[18] = biological target: D(2) dopamine receptor (Homo sapiens) (UniProt P14416); experiment: Dopamine D2 receptor (DRD2) small molecule antagonists, cell-based qHTS assay (AID 1963595; active = well fitted inhibition curve with a large enough effect in the signal ratio in the repeat runs, with a control signal flat; the % refers to the signal ratio; note: potency is the fitted concentration of half-maximal effect)
Method in brief: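 Readout: HTRF cAMP, cAMP-d2 competing with cellular cAMP for anti-cAMP cryptate, read after 1 h. Cells: DRD2-HEK293. Conditions: 0.1 mM Ro20-1724, 12 nM quinpirole, 200 nM NKH477, 30 min RT.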

[19] = biological target: Muscarinic acetylcholine receptor M1 (Homo sapiens) (UniProt P11229); experiment: Cholinergic receptor muscarinic 1 (CHRM1) small molecule antagonists, cell-based qHTS assay (AID 1963588); note: nearly all actives have a fitted effect of over 40% in size
Method in brief: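 CHRM1-CHO calcium-flux assay, antagonist mode. Cells were seeded 18 h, dye-loaded 1 h at 37 C and given compound for 5 min at RT, then acetylcholine was added at 50nM. FDSS fluorescence was read 3 min; 15 concentrations, three runs.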
% is set by controls: 0 for no effect and ±100 for the full control effect.

O=C(O)C(=O)Nc1cccc(-c2nn[nH]n2)c1
inactive: Potency [1] | Potency [2] | Potency [3] | Potency [4] | Potency [5] | Potency [6] | Potency [7] | Potency [8] | Potency [9] | Potency [10] | Potency [11] | Potency [12] | Potency [13] | Potency [14] | Potency [15] | Potency [16] | Potency [17] | Potency [18]

CCN(Cc1cccc(S(=O)(=O)O)c1)c1ccccc1
inactive: Potency [1] | Potency [2] | Potency [3] | Potency [4] | Potency [5] | Potency [6] | Potency [7] | Potency [8] | Potency [9] | Potency [10] | Potency [11] | Potency [19] | Potency [12] | Potency [13] | Potency [14] | Potency [15] | Potency [17]

CCNc1cc(O)ccc1C
inactive: Potency [1] | Potency [2] | Potency [3] | Potency [4] | Potency [5] | Potency [6] | Potency [7] | Potency [8] | Potency [9] | Potency [11] | Potency [19] | Potency [12] | Potency [13] | Potency [14] | Potency [15] | Potency [17]

CC(C)CCCCCCCCCCCCCCC(=O)O
inactive: Potency [1] | Potency [2] | Potency [3] | Potency [4] | Potency [5] | Potency [6] | Potency [7] | Potency [8] | Potency [9] | Potency [10] | Potency [11] | Potency [19] | Potency [12] | Potency [14] | Potency [15] | Potency [16] | Potency [17] | Potency [18]

CN(CCOc1ccc(CC2SC(=O)NC2=O)cc1)c1ccccn1 (stereo not given)
inactive: Potency [1] | Potency [2] | Potency [3] | Potency [4] | Potency [5] | Potency [6] | Potency [7] | Potency [8] | Potency [15] | Potency [17] | Potency [18]

[O-][n+]1ccc(Cl)cc1
inactive: Potency [1] | Potency [2] | Potency [3] | Potency [4] | Potency [5] | Potency [6] | Potency [7] | Potency [8] | Potency [9] | Potency [10] | Potency [19] | Potency [12] | Potency [13] | Potency [14] | Potency [16] | Potency [17] | Potency [18]

CC(C)(C)CC(C)(C)c1ccc(Nc2ccc(C(C)(C)CC(C)(C)C)cc2)cc1
inactive: activity change, negative = cytotoxicity [1] 0.0348% [at 8.39 µM] | activity, positive = activation [2] -1.24% [at 8.39 µM] | activity change [3] 0.129% [at 5.22 µM, hits give high values] | activation [4] 0.255% [at 6.97 µM] | activation [5] -0.517% [at 5.23 µM] | activation [6] -1.73% [at 5.99 µM] | activation [7] -0.0551% [at 5.99 µM] | activity change, negative = cytotoxicity [8] 0.663% [at 5.99 µM] | activity, negative = inhibition [10] -0.349% [at 5.62 µM] | activity, negative = inhibition [19] -10.6% [at 5.58 µM] | activation [13] -1.83% [at 8.39 µM] | activity change, negative = inhibition [14] -1.43% [at 8.39 µM] | activity change, negative = inhibition [15] -0.838% [at 8.39 µM] | activation [16] 6.6% [at 8.39 µM] | activation [17] 1.28% [at 8.39 µM] | activity change, negative = inhibition [18] -0.278% [at 8.38 µM]

Nc1ncnc2c1ncn2[C@@H]1O[C@H](COP(=O)(O)O)[C@@H](O)[C@H]1O
active: Potency [13] 11.9 µM | Potency [18] 0.944 µM
inactive: Potency [1] | Potency [2] | Potency [3] | Potency [4] | Potency [5] | Potency [6] | Potency [7] | Potency [8] | Potency [9] | Potency [10] | Potency [11] | Potency [19] | Potency [12] | Potency [14] | Potency [15]
